# According to the supplement of paper PMC8728848:
# About 410 targets per protein were measured; listed, in parts, are those with the strongest signals and a random draw of the rest.
# B1: LlpB (Pseudomonas fluorescens) (protein)
# chain: MGSSHHHHHHSSGLVPRGSHMASSGFRIILFNSANNGTAILPPRNCLVAGQYLESPSKRYKLILEADGNLRLYDNGVPIWVADSSVPYTYVDNRPNTNLVTCFYMQGSAFLVDRVGSRTWATIGDWIDGAADRAYLQVQDDGNVVVVDGVPRWARFGFTPAALPNRGVFYPDHGTGPLPSFPVWSWTF
# Assays:
# Test in all cases: glycan array binding signal (z-score within array); higher = stronger binding
# Conditions in all cases: glycan notation: IUPAC condensed, linker removed
# Fuc(a1-2)Gal = biological target: Fuc(a1-2)Gal
# In short: (§1)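 Glycan array data were curated from 3228 arrays in the Consortium for Functional Glycomics database and kept only where the protein sequence was available. Glycan names were converted to IUPAC-condensed notation, and columns mapping to the same glycan were averaged. The binding signal is a within-array Z-score, averaged across arrays of the same protein sequence at different concentrations or buffers and across linkers. Negative Z-scores can be read as non-binding.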
# Fuc(a1-2)Gal(b1-3)GalNAc = biological target: Fuc(a1-2)Gal(b1-3)GalNAc
# In short: as §1
# [1] = biological target: Fuc(a1-2)Gal(b1-3)GlcNAc(b1-2)Man(a1-3)[Fuc(a1-2)Gal(b1-3)GlcNAc(b1-2)Man(a1-6)]Man(b1-4)GlcNAc(b1-4)[Fuc(a1-6)]GlcNAc
# In short: as §1
# [2] = biological target: Fuc(a1-2)Gal(b1-4)GlcNAc(b1-3)Gal(b1-4)GlcNAc(b1-3)Gal(b1-4)GlcNAc
# In short: as §1
# [3] = biological target: Fuc(a1-2)Gal(b1-4)GlcNAc(b1-3)[Fuc(a1-3)[Gal(b1-4)]GlcNAc(b1-6)]Gal(b1-4)Glc
# In short: as §1
# [4] = biological target: Fuc(a1-2)Gal(b1-4)[Fuc(a1-3)]GlcNAc(b1-3)[Neu5Ac(a2-6)Gal(b1-4)GlcNAc(b1-6)]Gal(b1-4)Glc
# In short: as §1
# [5] = biological target: Fuc(a1-2)[GalNAc(a1-3)]Gal(b1-4)Glc
# In short: as §1
# [6] = biological target: Fuc(a1-3)[Gal(b1-4)]GlcNAc(b1-3)Gal(b1-4)[Fuc(a1-3)]GlcNAc
# In short: as §1
# [7] = biological target: Gal(a1-3)Gal(b1-3)GlcNAc(b1-2)Man
# In short: as §1
# Gal(b1-3)GlcNAc = biological target: Gal(b1-3)GlcNAc
# In short: as §1
# [8] = biological target: Gal(b1-3)GlcNAc(b1-3)Gal(b1-4)GlcNAc
# In short: as §1
# [9] = biological target: Gal(b1-3)GlcNAc(b1-3)Gal(b1-4)[Fuc(a1-3)]GlcNAc
# In short: as §1
# Gal(b1-4)GlcNAc(b1-2)Man = biological target: Gal(b1-4)GlcNAc(b1-2)Man
# In short: as §1
# [10] = biological target: Gal(b1-4)GlcNAc(b1-2)Man(a1-3)[Man(a1-6)]Man(b1-4)GlcNAc(b1-4)GlcNAc
# In short: as §1
# [11] = biological target: Gal(b1-4)GlcNAc(b1-2)Man(a1-6)Man(b1-4)GlcNAc(b1-4)GlcNAc
# In short: as §1
# [12] = biological target: Gal(b1-4)GlcNAc(b1-3)Gal(b1-3)GalNAc
# In short: as §1
# [13] = biological target: Gal(b1-4)GlcNAc(b1-3)Gal(b1-4)GlcNAc(b1-3)Gal(b1-4)GlcNAc(b1-2)Man(a1-3)[Gal(b1-4)GlcNAc(b1-3)Gal(b1-4)GlcNAc(b1-3)Gal(b1-4)GlcNAc(b1-2)Man(a1-6)]Man(b1-4)GlcNAc(b1-4)[Fuc(a1-6)]GlcNAc
# In short: as §1
# [14] = biological target: Gal3S(b1-4)[Fuc(a1-3)]GlcNAc
# In short: as §1
# Gal6S(b1-4)Glc = biological target: Gal6S(b1-4)Glc
# In short: as §1
# [15] = biological target: GlcA3S(b1-3)Gal(b1-4)GlcNAc(b1-3)Gal(b1-4)Glc
# In short: as §1
# [16] = biological target: GlcNAc(b1-2)Man(a1-3)[GlcNAc(b1-4)][GlcNAc(b1-2)Man(a1-6)]Man(b1-4)GlcNAc(b1-4)[Fuc(a1-6)]GlcNAc
# In short: as §1
# [17] = biological target: GlcNAc(b1-2)[GlcNAc(b1-4)]Man(a1-3)[GlcNAc(b1-4)][GlcNAc(b1-2)[GlcNAc(b1-6)]Man(a1-6)]Man(b1-4)GlcNAc(b1-4)[Fuc(a1-6)]GlcNAc
# In short: as §1
# [18] = biological target: GlcNAc(b1-2)[GlcNAc(b1-6)]Man(a1-6)[GlcNAc(b1-2)Man(a1-3)]Man(b1-4)GlcNAc(b1-4)GlcNAc
# In short: as §1
# GlcNAc(b1-3)Gal(b1-4)Glc = biological target: GlcNAc(b1-3)Gal(b1-4)Glc
# In short: as §1
# [19] = biological target: GlcNAc(b1-3)Gal(b1-4)GlcNAc(b1-3)Gal(b1-4)GlcNAc(b1-2)[GlcNAc(b1-3)Gal(b1-4)GlcNAc(b1-3)Gal(b1-4)GlcNAc(b1-6)]Man(a1-6)[GlcNAc(b1-3)Gal(b1-4)GlcNAc(b1-3)Gal(b1-4)GlcNAc(b1-2)Man(a1-3)]Man(b1-4)GlcNAc(b1-4)[Fuc(a1-6)]GlcNAc
# In short: as §1
# [20] = biological target: GlcNAc(b1-3)Gal(b1-4)GlcNAc(b1-6)[Gal(b1-3)]GalNAc
# In short: as §1
# [21] = biological target: GlcNAc(b1-3)Gal(b1-4)GlcNAc(b1-6)[GlcNAc(b1-3)]Gal(b1-4)GlcNAc
# In short: as §1
# GlcNAc(b1-3)Man = biological target: GlcNAc(b1-3)Man
# In short: as §1
# [22] = biological target: GlcNAc(b1-3)[GlcNAc(b1-6)]Gal(b1-4)GlcNAc
# In short: as §1
# Kdn(a2-3)Gal(b1-4)Glc = biological target: Kdn(a2-3)Gal(b1-4)Glc
# In short: as §1
# MurNAc(b1-4)GlcNAc = biological target: MurNAc(b1-4)GlcNAc
# In short: as §1
# [23] = biological target: Neu5Ac(a2-3)Gal(b1-3)GalNAc(b1-4)[Neu5Ac(a2-3)]Gal(b1-4)Glc
# In short: as §1
# [24] = biological target: Neu5Ac(a2-3)Gal(b1-3)GalNAc(b1-4)[Neu5Ac(a2-8)Neu5Ac(a2-3)]Gal(b1-4)Glc
# In short: as §1
# [25] = biological target: Neu5Ac(a2-3)Gal(b1-3)GlcNAc(b1-2)Man
# In short: as §1
# [26] = biological target: Neu5Ac(a2-3)Gal(b1-3)[Fuc(a1-4)]GlcNAc
# In short: as §1
# Neu5Ac(a2-3)Gal(b1-4)Glc = biological target: Neu5Ac(a2-3)Gal(b1-4)Glc
# In short: as §1
# [27] = biological target: Neu5Ac(a2-3)Gal(b1-4)GlcNAc(b1-2)Man(a1-3)[Neu5Ac(a2-3)Gal(b1-4)GlcNAc(b1-2)Man(a1-6)]Man(b1-4)GlcNAc(b1-4)[Fuc(a1-6)]GlcNAc
# In short: as §1
# [28] = biological target: Neu5Ac(a2-3)Gal(b1-4)GlcNAc(b1-2)[Neu5Ac(a2-3)Gal(b1-4)GlcNAc(b1-4)]Man(a1-3)[GlcNAc(b1-4)][Neu5Ac(a2-3)Gal(b1-4)GlcNAc(b1-2)[Neu5Ac(a2-3)Gal(b1-4)GlcNAc(b1-6)]Man(a1-6)]Man(b1-4)GlcNAc(b1-4)GlcNAc
# In short: as §1
# [29] = biological target: Neu5Ac(a2-3)Gal(b1-4)GlcNAc(b1-2)[Neu5Ac(a2-3)Gal(b1-4)GlcNAc(b1-6)]Man(a1-6)[Neu5Ac(a2-3)Gal(b1-4)GlcNAc(b1-2)Man(a1-3)][GlcNAc(b1-4)]Man(b1-4)GlcNAc(b1-4)GlcNAc
# In short: as §1
# [30] = biological target: Neu5Ac(a2-3)Gal(b1-4)GlcNAc(b1-3)Gal(b1-4)GlcNAc(b1-3)[Neu5Ac(a2-3)Gal(b1-4)GlcNAc(b1-3)Gal(b1-4)GlcNAc(b1-6)]GalNAc
# In short: as §1
# [31] = biological target: Neu5Ac(a2-3)Gal(b1-4)GlcNAc(b1-3)GalNAc
# In short: as §1
# [32] = biological target: Neu5Ac(a2-3)Gal(b1-4)GlcNAc(b1-3)[Neu5Ac(a2-3)Gal(b1-4)GlcNAc(b1-6)]GalNAc
# In short: as §1
# [33] = biological target: Neu5Ac(a2-3)Gal(b1-4)[Fuc(a1-3)]GlcNAc(b1-3)GalNAc
# In short: as §1
# [34] = biological target: Neu5Ac(a2-6)Gal(b1-4)GlcNAc(b1-2)Man(a1-3)[Man(a1-6)]Man(b1-4)GlcNAc(b1-4)GlcNAc
# In short: as §1
# [35] = biological target: Neu5Ac(a2-6)Gal(b1-4)GlcNAc(b1-2)Man(a1-3)[Neu5Ac(a2-6)Gal(b1-4)GlcNAc(b1-2)Man(a1-6)]Man(b1-4)GlcNAc(b1-4)[Fuc(a1-6)]GlcNAc
# In short: as §1
# [36] = biological target: Neu5Ac(a2-6)Gal(b1-4)GlcNAc(b1-3)Gal(b1-4)GlcNAc(b1-2)Man(a1-3)[Neu5Ac(a2-6)Gal(b1-4)GlcNAc(b1-3)Gal(b1-4)GlcNAc(b1-2)Man(a1-6)]GalNAc
# In short: as §1
# [37] = biological target: Neu5Ac(a2-6)Gal(b1-4)GlcNAc(b1-3)Gal(b1-4)GlcNAc(b1-3)GalNAc
# In short: as §1
# [38] = biological target: Neu5Ac(a2-6)GalNAc(b1-4)GlcNAc
# In short: as §1
# [39] = biological target: Neu5Ac(a2-6)GlcNAc(b1-4)GlcNAc(b1-4)GlcNAc
# In short: as §1
# [40] = biological target: Neu5Ac(a2-8)Neu5Ac(a2-3)Gal(b1-3)GalNAc(b1-4)[Neu5Ac(a2-3)]Gal(b1-4)Glc
# In short: as §1
# [41] = biological target: Neu5Ac(a2-8)Neu5Ac(a2-3)Gal(b1-4)GlcNAc
# In short: as §1
# [42] = biological target: Neu5Ac(a2-8)Neu5Ac(a2-3)[Gal(b1-3)GalNAc(b1-4)]Gal(b1-4)Glc
# In short: as §1
# [43] = biological target: Neu5Ac9Ac(a2-3)Gal(b1-3)GlcNAc
# In short: as §1
# Neu5Gc(a2-3)Gal(b1-4)Glc = biological target: Neu5Gc(a2-3)Gal(b1-4)Glc
# In short: as §1
binder,measurement,setting,value
B1,glycan array binding signal (z-score),Fuc(a1-2)Gal,-0.044
same,glycan array binding signal (z-score),Fuc(a1-2)Gal(b1-3)GalNAc,-0.631
same,glycan array binding signal (z-score),[1],-0.114
same,glycan array binding signal (z-score),[2],2.58
same,glycan array binding signal (z-score),[3],-0.33
same,glycan array binding signal (z-score),[4],0.032
same,glycan array binding signal (z-score),[5],-0.54
same,glycan array binding signal (z-score),[6],1.4
same,glycan array binding signal (z-score),[7],0.466
same,glycan array binding signal (z-score),Gal(b1-3)GlcNAc,0.344
same,glycan array binding signal (z-score),[8],0.129
same,glycan array binding signal (z-score),[9],0.523
same,glycan array binding signal (z-score),Gal(b1-4)GlcNAc(b1-2)Man,3.72
same,glycan array binding signal (z-score),[10],0.362
same,glycan array binding signal (z-score),[11],-0.158
same,glycan array binding signal (z-score),[12],-0.092
same,glycan array binding signal (z-score),[13],2.11
same,glycan array binding signal (z-score),[14],-1.03
same,glycan array binding signal (z-score),Gal6S(b1-4)Glc,-1.15
same,glycan array binding signal (z-score),[15],-1.73
same,glycan array binding signal (z-score),[16],1.22
same,glycan array binding signal (z-score),[17],-0.095
same,glycan array binding signal (z-score),[18],0.893
same,glycan array binding signal (z-score),GlcNAc(b1-3)Gal(b1-4)Glc,-0.719
same,glycan array binding signal (z-score),[19],0.375
same,glycan array binding signal (z-score),[20],1.38
same,glycan array binding signal (z-score),[21],-0.837
same,glycan array binding signal (z-score),GlcNAc(b1-3)Man,0.669
same,glycan array binding signal (z-score),[22],-0.461
same,glycan array binding signal (z-score),Kdn(a2-3)Gal(b1-4)Glc,3.03
same,glycan array binding signal (z-score),MurNAc(b1-4)GlcNAc,2.54
same,glycan array binding signal (z-score),[23],2.9
same,glycan array binding signal (z-score),[24],-1.93
same,glycan array binding signal (z-score),[25],2.63
same,glycan array binding signal (z-score),[26],2.3
same,glycan array binding signal (z-score),Neu5Ac(a2-3)Gal(b1-4)Glc,2.98
same,glycan array binding signal (z-score),[27],-0.332
same,glycan array binding signal (z-score),[28],1.21
same,glycan array binding signal (z-score),[29],-0.505
same,glycan array binding signal (z-score),[30],-0.12
same,glycan array binding signal (z-score),[31],-0.794
same,glycan array binding signal (z-score),[32],-0.411
same,glycan array binding signal (z-score),[33],0.993
same,glycan array binding signal (z-score),[34],2.88
same,glycan array binding signal (z-score),[35],3.58
same,glycan array binding signal (z-score),[36],2.6
same,glycan array binding signal (z-score),[37],-0.312
same,glycan array binding signal (z-score),[38],-0.182
same,glycan array binding signal (z-score),[39],2.47
same,glycan array binding signal (z-score),[40],2.81
same,glycan array binding signal (z-score),[41],-1.02
same,glycan array binding signal (z-score),[42],-1.03
same,glycan array binding signal (z-score),[43],-0.008
same,glycan array binding signal (z-score),Neu5Gc(a2-3)Gal(b1-4)Glc,0.956
